Jurkat NFkB inh = lowers PMA/ionomycin-induced NF-kB signal in Jurkat cells; PMA/ionomycin-induced NF-kB luciferase reporter, luminescence; inhibition, % at 4 µM; 330,000 tested, 0.53% active; AID 435003; in the data active = inhibition above about 50%
Mdm2 MdmX PPI = disrupts the human Mdm2-MdmX interaction; SaOS-2 split-luciferase Mdm2/MdmX complementation, luminescence; inhibition, % at 8 µM; 330,000 tested, 3% active;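 active = inhibition of at least 50% at 8 µM in the primary screen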
Target sequence (O15151 whole entry, looked up): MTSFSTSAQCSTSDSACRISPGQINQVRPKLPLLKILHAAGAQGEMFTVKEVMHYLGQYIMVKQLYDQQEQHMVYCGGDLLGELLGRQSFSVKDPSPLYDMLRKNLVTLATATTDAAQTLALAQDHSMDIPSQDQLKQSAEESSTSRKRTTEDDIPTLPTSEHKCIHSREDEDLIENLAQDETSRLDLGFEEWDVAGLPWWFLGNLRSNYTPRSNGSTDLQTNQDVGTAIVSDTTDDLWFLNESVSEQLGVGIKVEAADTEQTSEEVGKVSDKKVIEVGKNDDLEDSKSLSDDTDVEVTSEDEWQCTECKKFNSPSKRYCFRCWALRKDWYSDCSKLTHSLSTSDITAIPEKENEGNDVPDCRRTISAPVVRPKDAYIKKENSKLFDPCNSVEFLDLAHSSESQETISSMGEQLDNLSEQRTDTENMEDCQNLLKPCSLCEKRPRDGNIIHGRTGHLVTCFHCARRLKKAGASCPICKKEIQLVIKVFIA
Target sequence (Q00987 whole entry, looked up): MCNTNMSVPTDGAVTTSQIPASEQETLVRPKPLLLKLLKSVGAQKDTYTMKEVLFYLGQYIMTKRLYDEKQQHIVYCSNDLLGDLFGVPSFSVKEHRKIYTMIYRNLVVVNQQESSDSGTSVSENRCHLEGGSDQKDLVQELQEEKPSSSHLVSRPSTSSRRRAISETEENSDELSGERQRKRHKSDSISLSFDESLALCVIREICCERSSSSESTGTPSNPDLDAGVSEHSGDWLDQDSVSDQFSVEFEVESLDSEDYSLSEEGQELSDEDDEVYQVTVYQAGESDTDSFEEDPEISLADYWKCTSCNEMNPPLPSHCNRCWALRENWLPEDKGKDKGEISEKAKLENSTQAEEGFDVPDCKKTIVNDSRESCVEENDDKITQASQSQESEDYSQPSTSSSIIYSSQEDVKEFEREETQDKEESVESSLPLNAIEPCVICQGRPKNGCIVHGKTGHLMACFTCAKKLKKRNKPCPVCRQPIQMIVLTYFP
Beta apoptosis = blocks beta cell apoptosis | 300,000 tested, 0.8% active | protection from apoptosis, % (test concentration not listed) | INS-1E cytokine-induced death, ATP luminescence, 48 h; percent of positive-control rescue, neutral wells zero;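 active = Every replicate reaches about 75%, or at least half do and their mean reaches it too, limit read from the data; inconclusive = At least half of replicates reach the limit but their mean does not; inactive = Under half of replicates reach the limit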;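 note: higher means more ATP so stronger rescue from cytokine killing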
Gli-Sufu antag = antagonists of Gli-Sufu signaling | Sufu-KO-LIGHT fibroblasts, Gli luciferase reporter luminescence | inhibition, % at 5 µM | 340,000 tested, 0.74% active | AID 588413;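 active = inhibition above about 55%, limit read from the data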
697 NFkB inh = lowers PMA/ionomycin-induced NF-kB signal in 697 B cells; 697 B-cell NF-kB luciferase reporter, 16 h; inhibition, % at 4 µM; 330,000 tested, 0.33% active; in the data active = inhibition above about 35%
Mdm2-MdmX conf = human Mdm2/MdmX binding inhibition, confirmed; shares compounds with Mdm2 MdmX PPI; luminescent assay; inhibition, % at 8 µM; 10,000 tested, 55% active; AID 489028; in the data active = inhibition above about 40%
FLuc counter = inhibits full-length luciferase, flagging false Mdm2/MdmX hits | shares compounds with Mdm2 MdmX PPI | SaOS-2 full-length luciferase counterscreen, luminescence | inhibition, % at 8 µM | 6,200 tested, 77% active | AID 504607;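 active = mean inhibition at 8 µM reaching about 37%, which flags the compound as non-specific, limit read from the data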;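 note: p53-null SaOS-2 cells with luciferase driven by a doxycycline-inducible promoter; compound on cells about two nights before reading with doxycycline added after day one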
Of the large screens only hits and unclear results are named; the others gave an inactive call (follow-up assays come after a bar, where shown). Only some compounds are listed: those with a hit (about 4% of all), similar ones and a draw of the others.

Nc1nnc(-c2cn(-c3ccccc3)nc2-c2ccc(Cl)cc2)o1	Mdm2 MdmX PPI 58 | Mdm2-MdmX conf inactive
O=C(O)C1=C[C@H](c2ccc(C(F)(F)F)cc2)C[C@H](OCCCCO)O1	none
Cn1cc(Cc2ccccc2)c(=O)c(Cc2ccccc2)c1	none (no result: Jurkat NFkB inh, Mdm2 MdmX PPI, Beta apoptosis, 697 NFkB inh)
COc1ccc(-c2sc3ccc(N4CCOCC4)cc3c2-c2ccc(O)cc2)cc1	none
CCOC(=O)Cc1csc(NC(=S)NC(=O)c2ccc([N+](=O)[O-])cc2)n1	none
CN(C)C(=O)N1CCN(C(=O)c2ccccc2Sc2ccccc2C#N)CC1	Mdm2 MdmX PPI 53 | Mdm2-MdmX conf inactive
Clc1ccccc1-c1nnc2sc(-c3ccc4c(c3)OCO4)nn12	Mdm2 MdmX PPI 65.4 | Mdm2-MdmX conf inactive | FLuc counter 83.1
COc1ccc(CNC(=O)C2CCN(S(C)(=O)=O)CC2)c(OC)c1	none
Cc1cc(C)c(NC(=O)CN(C)C(=O)CCC(=O)c2ccc(C)s2)c(C)c1	none (no result: Beta apoptosis)
Cc1ccc(-n2nc(C)c(NC(=O)CCl)c2C)cc1	Mdm2 MdmX PPI 85.2 | Mdm2-MdmX conf 42.5 | FLuc counter 70.7
CCOc1cc(/C=C2\CN(C)C/C(=C\c3ccc(O)c(OCC)c3)C2=O)ccc1O	Mdm2 MdmX PPI 100.3 | Mdm2-MdmX conf 100.2 | FLuc counter inactive
CCOc1ccccc1NC(=O)c1nc(S(=O)(=O)Cc2cccc(C)c2)ncc1Cl	Mdm2 MdmX PPI 100, Beta apoptosis 96 | Mdm2-MdmX conf 76 | FLuc counter 55
CCC(C)N1C(=O)S/C(=C/c2ccc3c(c2)n(C)c(=O)n3C)C1=O (centres undefined)	none (no result: Beta apoptosis)
COc1ccc(OCCCn2cc(/C=C3/C(=N)N4C=C(C)SC4=NC3=O)c3ccccc32)cc1	Mdm2 MdmX PPI 65.1 | Mdm2-MdmX conf 70.7 | FLuc counter 69.1
CCN(CC)CCCN(C(=O)c1ccc(OC)cc1)c1nc(-c2ccc(OC)cc2)cs1	Mdm2 MdmX PPI 50 | Mdm2-MdmX conf 40 | FLuc counter 58
CN(C)CCNc1ccc(CO)c2oc3ccc(O)cc3c(=O)c12	none (no result: Jurkat NFkB inh, Mdm2 MdmX PPI, Beta apoptosis, 697 NFkB inh)
N=c1c2c(ncn1Cc1ccco1)Oc1ccc3ccccc3c1C2c1ccccc1 (centres undefined)	Mdm2 MdmX PPI 86 (no result: Beta apoptosis) | Mdm2-MdmX conf 56 | FLuc counter 49
Cn1c(N)c(C(=O)Nc2ccc(-c3ccccc3)cc2)sc1=S	none
COc1ccccc1Nc1nc(NCCC(C)C)nc(N)c1[N+](=O)[O-]	Mdm2 MdmX PPI 53 | Mdm2-MdmX conf 41 | FLuc counter 80
O=C1Nc2ccccc2/C1=C/C(=O)c1cccs1	Mdm2 MdmX PPI 64.1 | Mdm2-MdmX conf inactive
CC(C)N(C(=O)COC(=O)c1ccc([N+](=O)[O-])cc1)c1ccccc1	none
COc1cc(NC(=O)COC(=O)CCOc2ccc(C)cc2)cc(OC)c1	none (no result: Beta apoptosis)
COc1cccc(N2CCN(S(=O)(=O)c3ccc4ccccc4c3)CC2)c1	none (no result: Beta apoptosis)
COc1ccccc1Nc1nc(N(C)c2ccccc2)nc(N)c1[N+](=O)[O-]	none
COC(=O)C1=C(C)N(Cc2ccccc2)C(=NCCc2ccccn2)N[C@H]1c1cccc(C(F)(F)F)c1	Mdm2 MdmX PPI 81 | Mdm2-MdmX conf 51 | FLuc counter 59
CN(C)CCCN(C(=O)c1cc2cc([N+](=O)[O-])ccc2s1)c1nc2cc3c(cc2s1)OCCO3	Mdm2 MdmX PPI 97 (no result: Beta apoptosis) | Mdm2-MdmX conf 65 | FLuc counter 77
CC(C(=O)Nc1ccc(F)cc1Cl)N1CCN(S(=O)(=O)c2cccs2)CC1 (centres undefined)	none (no result: Beta apoptosis)
CN1CCN(CCCN2c3ccccc3Sc3ccc(Cl)cc32)CC1	Mdm2 MdmX PPI 54 | Mdm2-MdmX conf inactive
CCOC(=O)c1c(NC(=S)NCCc2ccccc2)sc2c1CC(C(C)C)OC2 (centres undefined)	Mdm2 MdmX PPI 51 (no result: Beta apoptosis) | Mdm2-MdmX conf inactive
Cc1nc2c(c(C)nn2-c2ccccc2)c(C)c1CCC(=O)Nc1ccc(CN2CCCC2)cc1	Mdm2 MdmX PPI 64 | Mdm2-MdmX conf inactive | FLuc counter 53
CN(Cc1ccccc1)C(=S)Nc1ccc2nc3n(c(=O)c2c1)CCCCC3	none
CCn1c2ccccc2c2cc(NC(=O)c3ccc(=O)oc3)ccc21	none
Cc1cccnc1NCc1ccc(O)c2ncccc12	Mdm2 MdmX PPI 57 (no result: Beta apoptosis) | Mdm2-MdmX conf inactive
O=C(Nc1ccc(Oc2ccc(Cl)cc2)c(Cl)c1)c1cc(I)cc(I)c1O	Mdm2 MdmX PPI 100 | Mdm2-MdmX conf 74 | FLuc counter 56
CCN1C(=NCc2ccco2)N[C@@H](c2cccc(C(F)(F)F)c2)C(C(=O)OC)=C1C	Mdm2 MdmX PPI 56 | Mdm2-MdmX conf inactive
COc1ccc(CCNc2cc(C)nc3c(-c4ccccc4)cnn23)cc1OC	Mdm2 MdmX PPI 68 (no result: Beta apoptosis) | Mdm2-MdmX conf inactive
Cc1oc(-c2ccc(Cl)cc2)nc1CN1CCC(C(=O)NCc2cccs2)CC1	none
CCOC(=O)c1c(CN(C)C)n(C)c2c(O)c(N=NC(N)=O)c3ccc(Br)cc3c12	Mdm2 MdmX PPI 77.1 | Mdm2-MdmX conf 46.6 | FLuc counter inactive
COc1ccc(N2CC(O)=C(c3nc(-c4ccccc4)cs3)C2=N)cc1	none
CCCCC(CCCC)=N/N=C/c1c(O)n(CC)c2cc(C3=NNC(=O)CC3)ccc12	Mdm2 MdmX PPI 58 | Mdm2-MdmX conf inactive
O=C(CCl)N(C/C=C/c1ccccc1)c1ccc2c(c1)OCCO2	Mdm2 MdmX PPI 79 | Mdm2-MdmX conf 67 | FLuc counter inactive
CNCc1ccccc1Sc1cc(O)ccc1O	Mdm2 MdmX PPI 90.9 | Mdm2-MdmX conf inactive
COc1ccc2nc(N3CCCC(C(=O)NCCCN4C(C)CCCC4C)C3)sc2c1 (centres undefined)	none
COc1ccc(NC(=O)CSc2nnc(-c3cccc(O)c3)o2)cc1	none
COc1ccc2sc3c(=O)[nH]c4ccccc4c3c2c1	Mdm2 MdmX PPI 71.6 | Mdm2-MdmX conf 74.5 | FLuc counter 44.1
Cc1cccc2sc(NC(=O)C3c4ccccc4Oc4ccccc43)nc12	none
NC(=O)C1CC12c1ccccc1-c1ccccc12 (centres undefined)	none
O=S(=O)(c1ccc2c(c1)OCCO2)N1CCN(S(=O)(=O)c2ccccn2)CC1	none
Cn1c(Sc2ccc(Br)cc2)c(C=O)c2ccccc21	Mdm2 MdmX PPI 84 | Mdm2-MdmX conf 72 | FLuc counter 53
CCSc1ccc2c(c1)N(CCCN1CCN(C)CC1)c1ccccc1S2	Mdm2 MdmX PPI 60 | Mdm2-MdmX conf inactive
COc1ccc(Nc2oc(COc3ccc(Cl)cc3)nc2C#N)cc1	Mdm2 MdmX PPI 61 | Mdm2-MdmX conf 44 | FLuc counter 77
CCCCCCOc1ccc(/C(C)=N/NC2=NCCN2)cc1[N+](=O)[O-]	Mdm2 MdmX PPI 52 | Mdm2-MdmX conf 71 | FLuc counter 106
